# Screening results as filed in PubChem.
# PAFAH1B2 inh: PAFAH1B2 (human) inhibition; recombinant PAFAH1B2, FP-rhodamine activity probe, fluorescence polarization; inhibition, % at 3.39 µM; 1.2% of 340,000 active; AID 492953;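 active = inhibition above the mean of all tested compounds plus 3 SD, cut at about 24% in these data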;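 note: 0% = enzyme with DMSO and 100% = wells lacking PAFAH1B2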
# PAFAH1B3 FP inh: PAFAH1B3 (human) inhibition. Q15102. recombinant PAFAH1B3, FP-rhodamine probe, fluorescence polarization. inhibition, % at 3.39 µM. 0.28% of 340,000 active. AID 492972;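 active = inhibition above the screen-wide average of all tested compounds plus 3 SD, cut at about 25% in these data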;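 note: 0% = enzyme with DMSO only and 100% = wells lacking PAFAH1B3 protein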
# PME-1 primary: blocks human protein phosphatase methylesterase 1 | inhibition, % at 5.9 µM | recombinant PME-1, FP-Rh probe fluorescence polarization | 0.53% of 320,000 active;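 active = inhibition above the campaign mean of all compounds plus 3 SD, cut at about 26% in these data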;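 note: competitive labeling of PME-1 active site by serine hydrolase directed probe; 0% = PME-1 with DMSO and 100% = wells lacking PME-1 enzyme; inhibitors block probe labeling so polarization falls and inhibition rises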
# Target sequence (Q9Y570 whole entry, looked up): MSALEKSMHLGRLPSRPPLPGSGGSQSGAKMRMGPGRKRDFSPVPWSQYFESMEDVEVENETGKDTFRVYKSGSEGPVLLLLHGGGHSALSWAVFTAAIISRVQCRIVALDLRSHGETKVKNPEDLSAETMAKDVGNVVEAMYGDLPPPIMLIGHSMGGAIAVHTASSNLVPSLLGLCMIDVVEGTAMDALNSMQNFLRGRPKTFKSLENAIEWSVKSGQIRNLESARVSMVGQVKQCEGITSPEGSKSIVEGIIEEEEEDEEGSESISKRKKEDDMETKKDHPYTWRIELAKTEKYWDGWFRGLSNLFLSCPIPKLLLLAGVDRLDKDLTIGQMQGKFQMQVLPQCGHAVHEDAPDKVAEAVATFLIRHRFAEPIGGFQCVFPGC
# Fam108B inh: counter-screen for RBBP9 inhibitors: inhibitors of mouse Fam108B | recombinant Fam108B, FP-Rh probe fluorescence polarization | 0.33% of 300,000 active | AID 1947 | inhibition, % at 9.51 µM;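 active = inhibition above the screen mean inhibition plus 3 SD, computed separately per campaign, cut at about 18% in these data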;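 note: inhibitors lower polarization as less probe binds the enzyme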
# PAFAH2 FP inh: inhibitors of human PAFAH2; Q99487; recombinant PAFAH2, FP-rhodamine activity probe, fluorescence polarization; inhibition, % at 3.39 µM; 0.99% of 340,000 active;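 active = inhibition above the mean over all tested compounds plus 3 SD, cut at about 30% in these data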;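 note: inhibitors block probe labeling of enzyme so polarization drops; 0% = enzyme with DMSO and 100% = wells lacking PAFAH2 protein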
# pPAFAH inh: pPAFAH (human) enzyme inhibition | Q13093 | recombinant pPAFAH, FP-rhodamine probe fluorescence polarization | inhibition, % at 3.39 µM | 1.5% of 330,000 active;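 active = inhibition above the mean inhibition across the screen plus 3 SD, cut at about 25% in these data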;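 note: inhibitors block binding of the rhodamine activity-based probe so polarization drops; 0% = enzyme with DMSO and 100% = wells lacking pPAFAH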
# pPAFAH FP conf: pPAFAH (human) inhibition, confirmed | shares compounds with pPAFAH inh | recombinant pPAFAH, FP-Rh probe fluorescence polarization | inhibition, % at 3.39 µM | 72% of 2,300 active | AID 463230;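 active = mean inhibition of the triplicate above the hit cutoff set for the earlier primary screen, cut at about 25% in these data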;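 note: 0% = enzyme with DMSO and 100% = wells lacking pPAFAH enzyme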
# An asterisk follows results filed as active; . = not tested or not shown. An excerpt weighted towards active compounds, which were near 2.9% of everything screened.
SMILES,PAFAH1B2 inh,PAFAH1B3 FP inh,PME-1 primary,Fam108B inh,PAFAH2 FP inh,pPAFAH inh,pPAFAH FP conf
CN(CC(=O)Nc1ccc(F)cc1)C(=O)C1CC(=O)N(Cc2ccccc2)C1 (stereo unspecified),7,4,-1,2,3,2,.
Cc1ccc(C2C(/C=C3/SC(=S)NC3=O)=C(c3cccs3)Oc3ccccc32)cc1 (stereo unspecified),5,8,10,9,21,39*,47*
NC(=O)Cn1c(=O)n(Cc2ccco2)c(=O)c2c3c(sc21)CCCCC3,0,1,1,9,13,36*,15
COc1cc(-c2nc(-c3cccnc3)no2)cc(OC)c1OC,7,7,-2,0,3,40*,2
COCCNC(=O)c1onc(CSc2ccc(C(C)C)cc2)c1C(=O)O,18,3,2,-3,-3,8,.
COc1ccc(NS(=O)(=O)c2cccc(C(=O)NN=Cc3cc(Br)c(O)c(Br)c3)c2)cc1,10,8,.,.,28,61*,69*
Cc1cccc(C(=O)NC2=NCCS2)c1,-3,-1,-5,-4,2,-1,.
CNc1ccc(Br)cc(C(=O)/C=C/c2ccc(Cl)cc2Cl)c1=O,4,4,11,10,30*,51*,36*
Cc1cccc(NC2=C(NCCO)C(=O)c3ccccc3C2=O)c1,4,10,19,6,4,1,.
Cc1ccc(S(=O)(=O)N(C)C)cc1NC(=O)COC(=O)/C=C/c1cnc2ccccc2n1,1,2,5,6,4,3,.
COc1ccc(C(=O)CN2C(=O)NC3(CCc4ccccc43)C2=O)cc1 (stereo unspecified),-3,-1,3,4,-2,7,.
Cc1ccc2c(CC(=O)NCC3COc4ccccc4O3)coc2c1 (stereo unspecified),10,3,1,-5,2,37*,7
COCc1cc(=O)n2[nH]c(-c3ccsc3-n3c(C)ccc3C)cc2n1,8,16,-6,-1,54*,46*,19
CN(C)C1(CN=Cc2cc(Cl)cc([N+](=O)[O-])c2O)CCCCC1,8,5,5,11,34*,42*,28*
COc1ccc(NC(=O)c2c(F)cccc2F)cc1S(=O)(=O)Nc1ccc(Br)cc1,0,-8,-3,-5,-12,36*,28*
O=C(CN(c1cccc(Cl)c1)S(=O)(=O)c1ccc(Cl)cc1)NCc1ccccn1,1,16,1,-3,13,-3,.
Cc1ccnc(NC(=O)c2cccc(S(=O)(=O)NCc3ccccc3)c2)c1,6,4,-6,2,-2,-10,.
CC(C(=O)Nc1ccc(C(=O)O)c(O)c1)N1C(=O)/C(=C\c2ccco2)SC1=S (stereo unspecified),8,16,-31,19*,18,38*,13
O=C(O)c1cc(O)c2c(c1)C(=O)c1cc(O)cc(O)c1C2=O,16,17,-9,6,13,35*,24
COc1ccc(-c2noc(CSc3nnc(CCc4ccccc4)n3-c3ccccc3)n2)cc1OC,-5,-2,9,7,-2,6,.
CC(C)(C)C(=O)Nc1scc(-c2ccc(-c3ccccc3)cc2)c1C(=O)O,8,1,1,1,0,43*,25*
O=[N+]([O-])c1cccc(NC(=S)Nc2nc(-c3ccccc3Cl)cs2)c1,8,8,-2,11,-37,39*,23
S=c1[nH]nc(-c2ccc(Cl)cc2)n1/N=C/C=C/c1ccco1,.,.,1,2,.,39*,13
Cc1oc(-c2cccc(Cl)c2)nc1CSc1nc2c(c(=O)[nH]1)CCC2,0,0,-1,0,-2,2,.
Cc1ccc(/C=C2\SC(=S)N(CCCC(=O)Nc3ccc(O)cc3)C2=O)cc1,2,2,6,9,-5,1,.
COc1ccc([C@@H]2CC=C(C(=O)O)[C@H](c3ccc(Br)cc3)N2S(=O)(=O)c2ccc(C)cc2)cc1OC,18,10,.,.,3,6,.
O=C(O)COc1ccccc1/C=N/NC(=O)c1cc2ccccc2cc1O,5,3,7,6,1,43*,2
CC(C)=CCC/C(C)=C/CNC(=O)C[C@H]1C[C@H](C(=O)N2CCOCC2)[C@@]2(CCC3CCCC3)c3[nH]c4cc(CCC(=O)N(C)C)ccc4c3CCN2C1=O,6,7,.,.,2,39*,27*
CCOc1cccc(=O)c2c(C)n(-c3ccc(C(=O)O)cc3)c(C)c12,3,6,-15,13,8,38*,21
